# From PubChem BioAssay
# The source made the active and inactive calls.
# Columns and labels:
# [1] = tested on: Plasmodium falciparum Sir2 (PF13_0152, Sir2A); test: Plasmodium falciparum Sir2A binding compounds – biochemical, small-molecule microarray, 635 nm fluorescence, primary screen (AID 1098); conditions: fluorescence 635 nm, higher = more signal;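 also: score merges spot fluorescence intensity with its signal-to-noise ratio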
# [2] = probe aDKK1 binding to arrayed compounds – biochemical, biotinylated probe, 635/667 nm fluorescence, primary screen (AID 1099); conditions: small-molecule microarray, higher = more signal;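 also: score merges 667nm spot fluorescence with signal to noise across triplicate slides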
# [3] = probe aCHRDL2 binding to arrayed compounds – biochemical, biotinylated probe, 635/667 nm fluorescence, primary screen (AID 1100); conditions: small-molecule microarray, higher = more signal
# [4] = change in splice reporter luminescence, either direction, cell-based, HEK293, spliceosome inhibition project, primary screen (AID 1101); conditions: HEK293 splicing luciferase reporter, 24 h, higher = more signal, called active from +8 up or from −8 down;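 also: HEK293 cells carrying a splicing-competent luciferase reporter gene; test concentration not given here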
# [5] = target: Fibroblast growth factor 10 (Homo sapiens) (UniProt O15520); test: compounds binding fibroblast growth factor 10 – biochemical, small-molecule microarray, 635 nm fluorescence, primary screen (AID 1102); conditions: FGF10 binding, fluorescence 635 nm, higher = more signal
# Fibroblast growth factor 10 (Homo sapiens), sequence (O15520 whole entry, looked up): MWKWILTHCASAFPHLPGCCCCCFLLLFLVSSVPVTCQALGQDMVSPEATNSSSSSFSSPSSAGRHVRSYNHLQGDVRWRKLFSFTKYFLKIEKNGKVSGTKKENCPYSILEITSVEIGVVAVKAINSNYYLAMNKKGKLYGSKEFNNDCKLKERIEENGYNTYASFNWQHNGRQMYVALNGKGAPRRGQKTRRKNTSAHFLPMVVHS
# [6] = tested on: glycogen synthase kinase-3 (GSK3A per assay name; protocol says GSK3B); test: compounds binding glycogen synthase kinase-3 – biochemical, small-molecule microarray, 635 nm fluorescence, GSK3A, primary screen (AID 1103); conditions: fluorescence 635 nm, higher = more signal; also: the record names both GSK3A and GSK3B
# [7] = target: Epidermal growth factor receptor (Homo sapiens) (UniProt P00533); test: compounds binding epidermal growth factor receptor – biochemical, small-molecule microarray, 635 nm fluorescence, primary screen (AID 1104); conditions: EGFR binding, higher = more signal;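 also: score merges 667 nm emission intensity with spot signal to noise over triplicate slides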
# Epidermal growth factor receptor (Homo sapiens), sequence (P00533 whole entry, looked up): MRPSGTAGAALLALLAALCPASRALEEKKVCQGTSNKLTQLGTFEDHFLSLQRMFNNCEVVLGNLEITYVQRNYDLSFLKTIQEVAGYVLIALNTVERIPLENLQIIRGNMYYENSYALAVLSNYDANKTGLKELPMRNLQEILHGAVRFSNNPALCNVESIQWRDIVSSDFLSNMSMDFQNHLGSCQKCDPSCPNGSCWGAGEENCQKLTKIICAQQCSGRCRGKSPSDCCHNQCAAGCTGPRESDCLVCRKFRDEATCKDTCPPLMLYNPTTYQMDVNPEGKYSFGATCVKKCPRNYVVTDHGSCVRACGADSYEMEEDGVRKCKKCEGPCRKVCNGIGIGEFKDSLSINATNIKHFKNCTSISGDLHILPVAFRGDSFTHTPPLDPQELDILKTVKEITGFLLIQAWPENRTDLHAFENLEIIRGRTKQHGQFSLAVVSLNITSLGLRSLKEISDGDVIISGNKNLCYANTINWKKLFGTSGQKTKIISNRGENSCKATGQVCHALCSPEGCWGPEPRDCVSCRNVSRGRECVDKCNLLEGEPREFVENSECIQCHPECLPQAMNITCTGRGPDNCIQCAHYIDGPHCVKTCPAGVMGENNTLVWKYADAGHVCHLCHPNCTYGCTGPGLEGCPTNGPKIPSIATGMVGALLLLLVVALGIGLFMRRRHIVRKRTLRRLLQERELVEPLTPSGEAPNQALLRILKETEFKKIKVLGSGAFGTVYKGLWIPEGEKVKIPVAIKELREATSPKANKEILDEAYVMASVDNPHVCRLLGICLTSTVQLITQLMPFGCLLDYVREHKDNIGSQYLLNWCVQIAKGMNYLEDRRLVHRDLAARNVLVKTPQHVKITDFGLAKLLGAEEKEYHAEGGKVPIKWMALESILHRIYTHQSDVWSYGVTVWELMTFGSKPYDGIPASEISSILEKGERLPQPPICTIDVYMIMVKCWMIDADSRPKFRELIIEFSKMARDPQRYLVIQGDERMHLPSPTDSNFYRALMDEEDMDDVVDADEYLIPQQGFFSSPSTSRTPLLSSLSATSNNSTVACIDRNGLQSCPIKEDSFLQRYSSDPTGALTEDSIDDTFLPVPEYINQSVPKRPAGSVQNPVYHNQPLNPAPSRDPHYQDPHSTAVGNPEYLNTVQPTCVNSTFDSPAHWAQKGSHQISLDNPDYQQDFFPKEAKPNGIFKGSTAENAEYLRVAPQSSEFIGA
# [8] = target: Follistatin-related protein 3 (Homo sapiens) (UniProt O95633); test: compounds binding follistatin-related protein 3 – biochemical, small-molecule microarray, 635 nm fluorescence, primary screen (AID 1105); conditions: FSTL3 binding, higher = more signal;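 also: score merges emission near 667 nm and signal to noise per printed spot across three slides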
# Follistatin-related protein 3 (Homo sapiens), sequence (O95633 whole entry, looked up): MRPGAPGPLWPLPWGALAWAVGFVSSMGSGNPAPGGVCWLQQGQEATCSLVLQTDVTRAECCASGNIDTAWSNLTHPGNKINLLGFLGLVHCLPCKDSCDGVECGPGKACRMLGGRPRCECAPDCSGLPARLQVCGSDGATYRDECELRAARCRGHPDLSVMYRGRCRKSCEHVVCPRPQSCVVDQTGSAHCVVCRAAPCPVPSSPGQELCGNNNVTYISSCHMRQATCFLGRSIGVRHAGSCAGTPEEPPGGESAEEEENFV
# [9] = target: Dickkopf-related protein 1 (Homo sapiens) (UniProt O94907); test: small molecules binding DKK1 protein – biochemical, small-molecule microarray, 635 nm fluorescence scan, primary screen (AID 1106); conditions: higher = more signal;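 also: score merges emission near 667 nm with signal to noise over three replicate slides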
# Dickkopf-related protein 1 (Homo sapiens), sequence (O94907 whole entry, looked up): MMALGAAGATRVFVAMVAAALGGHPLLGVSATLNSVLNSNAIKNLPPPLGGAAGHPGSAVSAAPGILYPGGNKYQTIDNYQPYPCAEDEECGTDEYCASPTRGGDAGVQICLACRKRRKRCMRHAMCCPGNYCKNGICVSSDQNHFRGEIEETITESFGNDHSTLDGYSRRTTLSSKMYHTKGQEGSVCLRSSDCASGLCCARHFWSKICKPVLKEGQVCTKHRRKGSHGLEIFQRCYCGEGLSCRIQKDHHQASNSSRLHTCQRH
# [10] = tested on: Inhibin beta A chain (activin A); test: small molecules binding activin A – biochemical, small-molecule microarray, 635 nm fluorescence scan, primary screen (AID 1107); conditions: INHBA, higher = more signal;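 also: mouse activin A protein probed at 4.33 µg/mL on printed slides; score merges bound-protein fluorescence near 667 nm with spot signal-to-noise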
# [11] = tested on: Human papillomavirus type 1a protein E7 (residues 44-93); test: small molecules binding HPV E7 44-93 – biochemical, small-molecule microarray, residues 44-93, 635 nm fluorescence, primary screen (AID 1108); conditions: fluorescence 635 nm, higher = more signal;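 also: E7 fragment applied at 1 µg/mL in TBST for 1 h at 4 C; score combines spot fluorescence with its signal to noise ratio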
# [12] = hepatitis C replication reporter changes, two-sided – Huh7 cells, luciferase reporter, HCV replication inhibitor project, primary screen (AID 1109); conditions: Huh7 HCV replicon luciferase reporter, 48 h; higher = more signal;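 also: huh7 hepatoma cells harbouring a luciferase neomycin HCV replicon reporter; luciferase luminescence as measure of HCV replicon replication; test concentration not given here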
# [13] = target: Left-right determination factor 2 (Homo sapiens) (UniProt O00292); test: small molecules binding LEFTY2 protein – biochemical, small-molecule microarray, 635 nm fluorescence scan, primary screen (AID 1110); conditions: higher = more signal
# Left-right determination factor 2 (Homo sapiens), sequence (O00292 whole entry, looked up): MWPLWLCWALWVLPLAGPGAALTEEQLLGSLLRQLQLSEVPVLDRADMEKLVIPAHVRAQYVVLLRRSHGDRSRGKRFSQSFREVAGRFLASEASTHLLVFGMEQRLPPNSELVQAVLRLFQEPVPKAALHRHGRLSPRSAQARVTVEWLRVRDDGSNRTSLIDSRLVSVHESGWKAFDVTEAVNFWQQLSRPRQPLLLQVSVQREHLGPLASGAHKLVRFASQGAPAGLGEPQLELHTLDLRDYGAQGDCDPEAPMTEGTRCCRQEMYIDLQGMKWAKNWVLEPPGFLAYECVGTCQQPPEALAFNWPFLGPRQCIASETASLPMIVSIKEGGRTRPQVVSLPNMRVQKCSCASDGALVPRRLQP
# [14] = target: Calmodulin-1 (Homo sapiens) (UniProt P0DP23); test: small molecules binding calmodulin-1 with EGTA – biochemical, small-molecule microarray, Cy5-labelled CALM1, profiling panel (AID 1111); conditions: Cy5-CALM1 binding fluorescence, higher = more signal;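 also: labelled calmodulin applied in Tris saline Tween buffer holding calcium plus EGTA and DTT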
# [15] = target: Calmodulin-1 (Homo sapiens) (UniProt P0DP23); test: small molecules binding Ca-loaded calmodulin-1 – biochemical, small-molecule microarray, Cy5-labelled CALM1, plus calcium, artefact control for SMM control-protein annotation, profiling panel (AID 1112); conditions: Cy5-CALM1 binding fluorescence, higher = more signal;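 also: score merges spot fluorescence with signal to noise from triplicate slides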
# [16] = probe aWnt5a binding to arrayed compounds – biochemical, biotinylated probe, 635/667 nm fluorescence, primary screen (AID 1113); conditions: small-molecule microarray, higher = more signal;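 also: score merges 667 nm fluorescence intensity with signal-to-noise per printed feature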
# [17] = probe aShh binding to arrayed compounds – biochemical, biotinylated probe, 635/667 nm fluorescence, primary screen (AID 1114); conditions: small-molecule microarray, higher = more signal;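 also: probe is biotin-labelled aShh protein from a stem cell growth factor screen; measures binding of labelled protein to compounds printed on the slide; score merges feature fluorescence at 667 nm with signal-to-noise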
# [18] = probe aNog binding to arrayed compounds – biochemical, biotinylated probe, 635/667 nm fluorescence, primary screen (AID 1115); conditions: small-molecule microarray, higher = more signal;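 also: probe is biotinylated aNog protein used at 0.15 µg/mL for 1 h at 4 C; z-score combines 667 nm fluorescence of each spot with its signal to noise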
# [19] = target: Torsin-1A-interacting protein 1 (Homo sapiens) (UniProt Q5JTV8); test: compound microarray binding of lysate hLAP1 – cell lysate, small-molecule microarray, COS7 lysate, 635/667 nm fluorescence, primary screen (AID 1116); conditions: 635 nm fluorescence, higher = more signal
# Torsin-1A-interacting protein 1 (Homo sapiens), sequence (Q5JTV8 whole entry, looked up): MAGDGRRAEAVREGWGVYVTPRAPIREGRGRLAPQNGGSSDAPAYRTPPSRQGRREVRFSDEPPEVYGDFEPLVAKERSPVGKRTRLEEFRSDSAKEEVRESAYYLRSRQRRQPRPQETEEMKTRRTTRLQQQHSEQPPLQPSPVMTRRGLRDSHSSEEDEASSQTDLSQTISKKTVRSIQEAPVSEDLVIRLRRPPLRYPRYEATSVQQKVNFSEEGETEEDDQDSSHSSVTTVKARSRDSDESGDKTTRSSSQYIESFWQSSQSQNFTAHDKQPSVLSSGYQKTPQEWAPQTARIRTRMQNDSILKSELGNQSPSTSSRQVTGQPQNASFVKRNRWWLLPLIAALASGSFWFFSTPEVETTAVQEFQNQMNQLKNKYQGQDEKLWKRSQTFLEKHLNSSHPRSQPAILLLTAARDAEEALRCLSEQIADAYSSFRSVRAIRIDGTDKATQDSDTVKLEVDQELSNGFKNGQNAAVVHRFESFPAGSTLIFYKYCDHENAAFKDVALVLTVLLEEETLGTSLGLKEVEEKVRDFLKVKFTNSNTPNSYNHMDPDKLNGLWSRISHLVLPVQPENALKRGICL
# [20] = target: Alpha-bungarotoxin (Bungarus multicinctus) (UniProt P60615); test: compounds binding labelled alpha-BTX control protein – biochemical, small-molecule microarray, Alexa647 label, 635/667 nm fluorescence, artefact control for SMM control protein annotation, profiling panel (AID 1117); conditions: alpha-BTX-A647 binding fluorescence, higher = more signal
# Alpha-bungarotoxin (Bungarus multicinctus), sequence (P60615 whole entry, looked up): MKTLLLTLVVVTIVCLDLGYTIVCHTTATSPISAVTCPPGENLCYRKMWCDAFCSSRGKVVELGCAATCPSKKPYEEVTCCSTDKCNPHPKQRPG
SMILES,composite z-score [1],composite z-score [2],composite z-score [3],z-score [4],composite z-score [5],composite z-score [6],composite z-score [7],composite z-score [8],composite z-score [9],composite z-score [10],composite z-score [11],z-score [12],composite z-score [13],composite z-score [14],composite z-score [15],composite z-score [16],composite z-score [17],composite z-score [18],composite z-score [19],composite z-score [20]
O=C(NN=C1C[C@@H](O)[C@@H](O)[C@@H]2[C@@H]3C(=O)N(C4CCCCC4)C(=O)[C@@H]3CC[C@H]12)OCc1ccccc1,0.0222,0.691,1.07,-0.177 (inactive),0.836,0.0816,0.554,-0.483,-0.504,-0.0726,-0.342,-2.03,0.393,-0.202,0.454,-0.0051,-0.542,0.0014,0.26,0.273
C[n+]1ccc(-c2ccc(CO)cc2)cc1,-1.19,0.116,0.808,1.29 (inactive),0.747,-0.435,1.51,1.6,0.953,2.16,-1.04,-0.0613,0.616,0.468,0.607,-0.117,-0.0709,-0.329,0.724,3.86
COc1cccc([C@H]2Oc3ccc(OC)cc3C(=NO[C@H](C)c3cn([C@H](CO)Cc4ccccc4)nn3)[C@@H]2O)c1,-0.42,-0.561,-0.0229,0.397 (inactive),0.0546,-0.617,-0.0537,-0.0403,-0.28,0.548,-0.995,-1.74,0.323,-1.57,-0.45,-0.175,-0.229,-0.141,0.169,-0.689
CCOC(=O)[C@H](Cc1ccccc1)NC(=O)OC1CC(CCC2CC(CC)=NO2)OC2(CCCC(COC(=O)NCCC(C)C)O2)C1 (stereo not given in full),0.328,-0.246,-0.264,0.667 (inactive),0.848,0.207,0.0954,-0.127,0.0585,-0.415,0.836,-1.39,0.0791,0.426,0.0002,0.0292,-0.195,0.152,0.309,0.426
CC(CCN1CCCc2nc(C)c(C)cc21)=NOC(C)CN1CCCCc2nc(C)c(C)cc21 (stereo not given),1.16,0.0616,-0.271,0.322 (inactive),1.14,1.28,1.2,1.42,1.18,1.43,1.35,-1.66,0.984,0.341,-0.568,0.159,0.689,0.57,0.436,0.714
COC(=O)CC=C[C@@H](C)[C@@H](C=NOC[C@H]1O[C@H](c2ccccc2)C=C[C@@H]1Oc1ccc(OC)cc1)OC,-0.67,-0.242,-0.212,-0.194 (inactive),0.268,-0.393,-0.587,0.173,-0.0407,0.807,-0.585,-1.7,-0.255,-1.15,-1.27,-0.106,-0.243,-0.44,-0.37,-0.262
O=C1[C@H]2[C@H]3[C@H](O)[C@H](O)CC(=NOC[C@@H](O)COCc4ccco4)[C@H]3CC[C@H]2C(=O)N1c1ccc(F)cc1F,-0.295,0.0973,-0.901,-2.86 (inactive),-0.921,0.0894,-0.553,-0.529,-0.301,-0.413,-3.61,-0.988,0.0845,-1.3,-1.07,-0.282,-0.504,1.39,0.346,-0.59
COC(=O)[C@H](C)NC(=O)CCC1CC(OC(=O)NCc2ccc3c(c2)OCO3)CC2(CCCC(COC(=O)NCCc3ccccc3OC)O2)O1 (stereo not given in full),0.417,-0.037,-0.24,-0.293 (inactive),0.0774,0.0268,-0.102,-0.108,-0.253,-0.28,0.776,-0.941,0.0048,-0.173,0.351,-0.219,-0.206,-0.0653,0.561,0.253
CO[C@H]1COC(=O)CCC[C@@H](C)[C@H](OC)COC(=O)[C@@H]2CCCN2C(=O)CC=C[C@@H]1C,1.78,-0.313,-0.959,-0.599 (inactive),0.269,0.482,0.802,1.02,1.16,1.26,-1.68,-2.06,1.18,-0.984,-1.72,-0.236,-0.0533,-0.0553,1.09,0.199
CO[C@@H]1C=CCC(=O)N2CCC[C@H]2C(=O)OC[C@@H](C)C(=O)OC[C@H]1C,1.1,-0.21,-0.822,-0.497 (inactive),0.441,0.484,0.521,1.44,1.43,0.163,-0.291,0.189,0.837,-0.759,-1.02,-0.0896,-0.0362,-0.246,-0.0837,-0.276
CC(CCN1CCc2nc(-c3ccccc3)c(-c3ccccc3)cc2C1)=NOC[C@@H](O)COCc1ccco1,0.752,-0.131,-0.614,0.0302 (inactive),0.52,0.814,0.377,0.776,1.08,1.48,0.58,-1.11,0.718,-0.216,-0.625,-0.0346,0.0048,-0.0524,0.323,0.365
C#CCCCON=C1C[C@@H](O)[C@@H](O)[C@@H]2[C@@H]3C(=O)N(C(C)(C)C)C(=O)[C@@H]3CC[C@H]12,0.115,0.765,1.24,0.233 (inactive),-0.165,-0.656,-0.0084,-0.866,-0.996,0.615,-0.149,-0.134,-0.0304,-0.245,-0.0493,0.0926,-0.154,-0.0675,-0.0059,1.27
